PubChem BioAssay AID652257 (The Scripps Research Institute Molecular Screening Center, 2013)
The campaign covered roughly 370,000 compounds. About 4,800 (1.3%) were called active. The sample holds actives, similar compounds and a random draw of the others, so the mix is not that of the screen.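 The calls were made as follows: active = inhibition above about 21% made by adding two undisclosed values (limit read from the data); inactive = the rest.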

biological target: Protein arginine N-methyltransferase 1 (Homo sapiens) (UniProt Q99873); experiment: PRMT1 methyltransferase inhibitors, primary screen, biochemical, fluorescence polarization (AID 652257); conditions: recombinant PRMT1, activity-based probe fluorescence polarization; at 2.79 µM; hits give high values
Sequence (Q99873 whole entry, looked up): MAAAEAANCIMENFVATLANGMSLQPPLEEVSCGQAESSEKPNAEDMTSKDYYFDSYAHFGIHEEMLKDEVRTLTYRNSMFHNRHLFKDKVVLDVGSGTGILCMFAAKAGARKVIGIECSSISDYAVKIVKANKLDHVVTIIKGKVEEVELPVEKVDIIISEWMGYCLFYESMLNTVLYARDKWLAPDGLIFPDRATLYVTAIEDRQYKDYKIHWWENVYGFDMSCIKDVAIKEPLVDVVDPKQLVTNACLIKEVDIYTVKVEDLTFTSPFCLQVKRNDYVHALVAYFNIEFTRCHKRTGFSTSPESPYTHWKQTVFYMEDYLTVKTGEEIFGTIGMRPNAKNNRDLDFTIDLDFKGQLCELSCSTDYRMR

inhibition, inactive:
CCOCCCNC(=S)N1CCC(NC(=O)C2CCCCC2)CC1 4.18%
CCOC(=O)C1=C(CSc2nnnn2C)N(C)C(=O)NC1c1ccccc1 (stereo unspecified) -1.87%
CCc1c(-c2ccccc2OC)ncn1CCc1ccccc1OC -6.39%
COc1ccc(-c2cc(-c3nnc(SCc4ccc([N+](=O)[O-])cc4)n3N)[nH]n2)cc1 -4.36%
COc1ccc(N2C(=O)C(O)C2c2ccc(C)cc2)cc1 (stereo unspecified) 3.23%
O=C1CC[C@@H](COc2ccc3[nH]cc(-c4ccccc4)c3c2-c2ccccc2)N1 -0.73%
CCC(=O)Nc1ccc2c(c1)C(=O)N(C)[C@@H]1CC[C@@H](CC(=O)NCCc3ccccc3)O[C@H]1CO2 1.16%
C=CCN1C(=O)[C@H](CC(=O)NCCCN2CCCC2=O)[C@@]2(C(=O)OCC)CCCC=C12 0.15%
O=C(Nc1ccc(N2CCOCC2)c(Cl)c1)c1ccc(S(=O)(=O)N2CCOCC2)cc1 1.99%
C#CCN([C@H](C(=O)OC)C(C)CC)S(=O)(=O)c1ccccc1Br (stereo partly specified) 1.85%
Cc1ccccc1CN1C[C@@H]2C[C@@H](c3ccc4nsnc4c3)N3CCC[C@@]23C1=O 1.62%
CC1=C(C(=O)N(C)C)CC(CC(=O)NCCN2CCOCC2)C(=O)N1Cc1ccccc1 (stereo unspecified) -1.74%
O=C(CCSc1ccccc1)NCCSc1ccccn1 -0.03%
COCCN(C(=O)c1ccco1)c1nnc(-c2ccc(OC)cc2)s1 1.28%
O=C(CN1CCCc2ccccc21)NCc1ccc(F)cc1 -5.39%
CC(NC(=O)Nc1ccccc1)C(c1cccs1)N1CCN(c2ccccc2)CC1 (stereo unspecified) 0.36%
CCOc1ccc(S(=O)(=O)N2CCC(C(=O)NCC(=O)Nc3cccc(Cl)c3C)CC2)cc1 -4.55%
CCN1C(=O)N[C@@H]2C[C@H](C(=O)N3CCCC3)[C@H](C)[C@H](c3ccccc3)C[C@@H]21 -4.4%
COc1ccc(N2CCN(CCNS(=O)(=O)c3ccc(C(C)(C)C)cc3)CC2)cc1 0.09%
CCCNC(=O)C1CC(=O)N(c2ccc(OCc3ccccc3)cc2)C1 (stereo unspecified) -0.86%
COc1ccc(CCNC2=CC(=O)CC(C)(C)C2)cc1 -4.15%
COCCN1C(=O)C(=O)/C(=C(/O)c2ccc(S(=O)(=O)N3CCOCC3)cc2)C1c1ccc(OC)c(OC)c1 (stereo unspecified) 4.25%
Fc1ccc2nc(COCc3nc4ccc(F)cc4[nH]3)[nH]c2c1 -1.38%
CCOC(=O)c1ccc(N2C(=O)CC(N3CCN(C(=O)c4ccccc4)CC3)C2=O)cc1 (stereo unspecified) -1.22%
Brc1ccccc1CN1CCC(Cc2ccccc2)CC1 -1.49%
Cc1ccc(NC2(C#N)C(=O)Nc3ccccc32)cc1 (stereo unspecified) -2.14%
Cc1ccc(CSc2nnc(SCC(=O)NN=Cc3cc(Br)ccc3F)s2)cc1 3.3%
COc1cc(NC(=O)C2=CC(c3ccco3)=NS(=O)(=O)N2C)cc(OC)c1OC 1.92%
COc1ccc(CSc2nnc(-c3cccc(C)c3)n2C)cc1 8.96%
CC1(C)SC2c3ccccc3C(=O)N2[C@@H]1C(=O)NCc1ccco1 (stereo partly specified) 2.92%
CCCCOCCCNC(=O)C[C@H]1C[C@@]2(C(=O)OC)C(=C[C@H](C(C)(C)C)O[C@@H]2C)N(CCc2ccc(OC)c(OC)c2)C1=O -3.25%
CCOC(=O)[C@]12CCCCC/C=C\1N(Cc1ccc(OC)cc1)C(=O)[C@H]2CC(=O)NCCCN1CCCC1=O 0.39%
C[C@H](C(=O)N(C)c1ccccc1)[C@@H](O)c1ccc2ccccc2c1 6.67%
CCC(=O)Nc1c(S(=O)(=O)c2ccccc2)c2nc3ccccc3nc2n1Cc1ccccc1 0.02%
COC(=O)[C@@]1(Sc2ccc(C)cc2)CC(=O)N(c2cccc(SC)c2)[C@@H]1c1ccccc1 4.3%
CC(=O)Nc1ccc(N2C(=O)CC(Sc3nccc(C)n3)C2=O)cc1 (stereo unspecified) 15.5%
Cc1ccc(S(=O)(=O)NC(=O)N2CCCC(C)(C)C2)cc1 -1.8%
NS(=O)(=O)c1ccc(NC(=S)NNC(=O)c2cccs2)cc1 0.74%
Nc1nnc(SCC(=O)NCC(=O)Nc2ccc(F)c(F)c2F)s1 0.28%
CCC(=O)OCCCN1C(=O)CCC12CCC(c1ccccc1)CC2 (stereo unspecified) 0.61%
CC1CCN(C(=S)NC(=O)c2ccccc2Br)CC1 -1.71%
CCc1ccccc1NC(=S)N(CCN1CCCCCC1)Cc1ccco1 -6.03%
O=C(NCc1ccco1)/C(=C/c1ccco1)NC(=O)c1ccccc1 7.1%
CCOC(=O)C1CCN(C(=O)C(C)(C)NC(=O)Nc2ccccc2Cl)CC1 -1.31%

inhibition, active:
CCC(c1nnnn1Cc1ccco1)N(CCc1ccccc1)Cc1cc2ccc(OC)cc2[nH]c1=O (stereo unspecified) 44.2%
COc1ccccc1C(=O)NN1C(=O)C2C3C=CC(O3)C2C1=O (stereo unspecified) 35.6%
Cn1sc(=O)c2cc(S(=O)(=O)NC3CC3)ccc21 36.8%
Oc1c(C(c2ccco2)N2CCC3(CC2)OCCO3)sc2ncnn12 (stereo unspecified) 21.8%
CN(CCOc1ccccc1)C(=O)c1cc(-c2ccco2)nc2ccccc12 29.2%
Cc1cccc(-n2c(N)c(C(=O)N3CCN(C)CC3)sc2=S)c1 78.2%
COc1cccc(NC(=O)CSc2nccn(-c3ccc4c(c3)OCCO4)c2=O)c1 29.1%
CC(NC(=O)CSc1nc2c(cc1C#N)CN(C)CC2)c1ccccc1 (stereo unspecified) 37.7%
COc1ccc(NC(=O)CSc2nc(SC)ns2)c(OC)c1 36.5%
O=C(Nc1ccc(S(=O)(=O)N2CCOCC2)cc1)c1ccc2ncsc2c1 22.4%
Cc1cccc(NC(=O)c2nc(S(=O)(=O)Cc3ccccc3)ncc2Cl)c1 31.1%
CN1c2ccc(C=O)c3c(C=O)ccc(c23)N(C)C1(C)C 68.8%
